# Sampled rows, rich in hits. Any-hit rate of the full collection: about 10%.
# BAZ2B block = inhibitors of human BAZ2B bromodomain. Q9UIF8. AlphaScreen BAZ2B-H3K14Ac peptide displacement. Potency, µM (doses to about 114 µM), for the others: at the highest dose activity change, negative = inhibition, most hits filed as inhibitors. actives 4.4% (n = 360,000). AID 504333; further: potency means the concentration at half of the fitted maximal effect; on the % scale 0 is the no-effect control and ±100 the full control effect; nearly all actives have a fitted effect of over 60% in size
#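 BAZ2B (50 nM) with biotin-H3(5-23)K14Ac peptide (50 nM) in PBS pH 7.4, 0.01% Tween-20, preformed 30 min, then compound 30 min at room temperature; top concentration 110uM. AlphaScreen streptavidin donor/nickel chelate acceptor beads (10 ug/mL final), 20 min dark, signal read.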
# HP1b chromo inh = inhibitors of HP1-beta chromodomain binding to methylated histone tails | P83916 | AlphaScreen HP1-beta / biotin-H3K9me3 peptide binding | actives 0.56% (n = 390,000) | Potency, µM (doses to about 114 µM), for inactives: top-dose activity change, negative = inhibition, usual class: inhibitors; further: potency means the concentration at half of the fitted maximal effect; nearly all actives have a fitted effect of over 70% in size
#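 AlphaScreen: HP1-beta (50 nM) preformed 30 min with biotin-H3(1-18)K9me3 peptide (50 nM) in PBS pH 7.4, 0.01% Tween-20. Compound added for 30 min at RT, then streptavidin donor/nickel chelate acceptor beads (10 ug/mL) for 30 min.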
# G9a inh = G9a (human) methyltransferase inhibition; AID 504332; G9a H3K9 monomethylation, AlphaScreen, 2 h; Potency, µM (titrated, usually from 102 µM), for inactives: top-dose activity, negative = inhibition, actives largely listed as inhibitors; actives 8.8% (n = 350,000); further: potency means the concentration at half of the fitted maximal effect; on the % scale 0 is the no-effect control and ±100 the full control effect; nearly all actives have a fitted effect of over 75% in size
#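 Chemiluminescent proximity detection of H3K9 monomethylation, read after 10 min bead incubation in the dark. Reaction: 20 nM G9a, 500 nM biotin-H3K9 peptide, 20 uM SAM cofactor, 2 h, room temperature, following 15 min enzyme-compound preincubation.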
# CtBP-E1A blk = CtBP/E1A binding inhibition; AlphaScreen GST-E1A/His-CtBP binding, 1536-well; hits give low values; activity change, % (no concentration beside the values); actives 0.49% (n = 340,000); AID 651724; in the data active means activity change below about -65%; inconclusive means mostly about -30% to -63%; further: on the % scale 0 is the no-effect control and ±100 the full control effect
#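 In 5 uL wells, 23 nL compound meets equimolar GST-E1A and His-CtBP (5X stock 125 nM each) for 2 h, 37 °C. Beads (5X, 50 ug/mL) then 1 h, 37 °C, dark.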
# Six1-Eya2 inh = blocks human Six1 binding to Eya2. Q15475+O00167. actives 0.56% (n = 360,000). AID 651725. activity change, % (no concentration beside the values). AlphaScreen GST-Six1/His-Eya2 binding, biochemical; hits give low values; in the data active means activity change below about -65%; inconclusive means mostly about -30% to -63%; further: on the % scale 0 is the no-effect control and ±100 the full control effect
#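 AlphaScreen luminescence read after one hour at 37 °C in darkness. Pin-transferred compounds met GST-Six1 and His-Eya2 protein (5X stock 250 nM/500 nM) plus glutathione donor and Ni-chelate acceptor beads (5X, 50 ug/mL).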
# JMJD2A Tudor = JMJD2A Tudor domain (human) inhibition | actives 4.4% (n = 390,000) | AlphaScreen JMJD2A-Tudor / H3K4me3 peptide binding | O75164 | Potency, µM (highest dose often 114 µM), for the others: at the top dose activity change, negative = inhibition, hits mostly inhibitors; further: potency means the concentration at half of the fitted maximal effect; on the % scale 0 is the no-effect control and ±100 the full control effect; nearly all actives have a fitted effect of over 50% in size
# Numbers without * were called inactive; ? = inconclusive; . = no result given; [ ] = another dose, or the depositor's remark. Unless noted, the call rests on the fitted dose curve; in most records, active means well fitted inhibition curve with a large enough effect; inconclusive means small, poorly fitted or top-dose-only effect; inactive means no such curve, though single readings can be large or run the other way.
SMILES,BAZ2B block,HP1b chromo inh,G9a inh,CtBP-E1A blk,Six1-Eya2 inh,JMJD2A Tudor
Cc1ccc(C(=O)Nc2ccc(N3CCN(S(C)(=O)=O)CC3)cc2)cc1,6%,10%,18%[12.7 µM],3,5,-6%
CC(C)CN1CN(S(=O)(=O)c2cccs2)c2nc3ccccc3nc21,-25%,.,45µM*,.,.,.
CCOC(=O)c1ccc(NC(=O)c2cccc3c(=O)c4c([nH]c23)CCCC4)cc1,2%,29%,?,.,.,-14%
O=C(/C=C\c1ccco1)Oc1cccc2cccnc12,32µM*,-12%,-47%,-74*,-76*,?
COc1cc(NC(=O)c2ccc3c(c2)S(=O)(=O)N=C2CCCCCN23)cc(OC)c1,11%,-4%,50µM*,-21,?,-20%
CC(Sc1ncc(S(=O)(=O)c2ccc(C(C)C)cc2)c(N)n1)C(=O)Nc1ccccc1 (stereo not drawn),-11%,7%,-22%[59 µM],.,.,-8%
NC(=S)NN=Cc1nccc2c(C(F)(F)C(F)(F)C(F)(F)F)cccc12,.,.,.,16,-19,.
CCc1nnc(NS(=O)(=O)c2ccc(NC(=S)NC(=O)c3ccc(OC)c(OC)c3)cc2)s1,-35%,2%,?,.,7,-22%
Brc1ccc(-c2noc(COc3ccc4c(c3)CCC4)n2)o1,56µM*,-11%,22µM*,-8,34,199%
COC(=O)c1cc(NC(=O)c2nn(C)c3c2CSc2ccccc2-3)cc(C(=O)OC)c1,-1%,18%,-31%[59 µM],.,.,-13%
C=CCOc1c(OC)cc(/C=N/Nc2cccc(C(=O)O)c2)c(Br)c1Br,40µM*,?,10µM*,-19,-6,56µM*
Cn1c2[n+](c3ccc(Cl)cc3c1=O)Cc1ccccc1-2,-6%,45%,28µM*,5,-1,-15%
Cc1ccn2cc(CNC(=O)c3cccc(C(F)(F)F)c3)nc2c1,-3%,19%,-35%[59 µM],.,.,-16%
Cc1ccc(CN2CCN(/N=C/C=C/c3ccccc3[N+](=O)[O-])CC2)cc1,20µM*,18µM*,20µM*,-76*,?,14µM*
CS(=O)(=O)c1ccc([C@@H](O)[C@@H](COC(=O)CN)NC(=O)C(Cl)Cl)cc1,.,.,3%[12.7 µM],.,.,.
NC(=O)C1CCN(C2=C(NS(=O)(=O)c3ccc(Cl)cc3)C(=O)c3ccccc3C2=O)CC1,35µM*,-20%,25µM*,.,-25,?
O=c1c2ccccc2[nH]c(=S)n1Cc1cccnc1,1%,-22%,-7%[59 µM],7,-1,28µM*
Cc1cc(-c2n[nH]c(=S)n2/N=C/c2ccc(Cl)c([N+](=O)[O-])c2)n[nH]1,?,-24%,1.4µM*,-3,-14,40µM*
CCOc1ccccc1Nc1ccc2cc(S(=O)(=O)N3CCCCC3)ccc2n1,34%,107%,?,.,.,49%
O=C(c1cnc2nc3ccccc3n2c1)c1cc(F)ccc1O,4%,14%,.,-12,-17,-13%
Cc1cc(C)c(NC(=O)C2CC(=O)N(c3ccc4c(c3)OCCO4)C2)c(C)c1 (stereo not drawn),-18%,6%,-14%,-1,-8,?
CC(C)C(=O)Nc1nc2ccc(S(C)(=O)=O)cc2s1,-10%,29%,.,0,-2,-2%
Cc1nn(C)c2c1c(-c1ccccc1)cc(=O)n2C(C)C(=O)NCc1ccc(F)cc1 (stereo not drawn),-14%,-15%,3%[59 µM],.,.,-19%
COCCn1nnnc1C(c1cccc(OC)c1OC)N1CCN(C(=O)c2ccco2)CC1 (stereo not drawn),-18%,29%,50µM*,6,-1,-10%
COc1ccccc1-c1noc(-c2ccc(NCC3CCCO3)c([N+](=O)[O-])c2)n1 (stereo not drawn),-1%,38%,-25%[59 µM],.,.,3%

# Compound activity: PubChem, National Center for Advancing Translational Sciences (NCATS)
